Measurements from PubChem BioAssay.
The source made the active and inactive calls.

What was measured:
[1] = test system: Human papillomavirus type 1a protein E7 (residues 44-93); assay: HPV1a E7 fragment binders on microarrays, primary screen, biochemical, small-molecule microarray, residues 44-93, 635 nm fluorescence (AID 1108); settings: small-molecule microarray binding, fluorescence 635 nm; higher = more signal;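 note: E7 fragment applied at 1 µg/mL in TBST for 1 h at 4 C; score combines spot fluorescence with its signal to noise ratio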
[2] = modulators of HCV replicon luciferase signal, primary screen, HCV replication inhibitor project, Huh7 cells, luciferase reporter (AID 1109); settings: 48 h, higher = more signal;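 note: huh7 hepatoma cells harbouring a luciferase neomycin HCV replicon reporter; luciferase luminescence as measure of HCV replicon replication; test concentration not given here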
[3] = target: Left-right determination factor 2 (Homo sapiens) (UniProt O00292); assay: LEFTY2 binders on small-molecule microarrays, primary screen, biochemical, small-molecule microarray, 635 nm fluorescence scan (AID 1110); settings: LEFTY2 binding, higher = more signal
Chain of Left-right determination factor 2 (Homo sapiens) (O00292 whole entry, looked up): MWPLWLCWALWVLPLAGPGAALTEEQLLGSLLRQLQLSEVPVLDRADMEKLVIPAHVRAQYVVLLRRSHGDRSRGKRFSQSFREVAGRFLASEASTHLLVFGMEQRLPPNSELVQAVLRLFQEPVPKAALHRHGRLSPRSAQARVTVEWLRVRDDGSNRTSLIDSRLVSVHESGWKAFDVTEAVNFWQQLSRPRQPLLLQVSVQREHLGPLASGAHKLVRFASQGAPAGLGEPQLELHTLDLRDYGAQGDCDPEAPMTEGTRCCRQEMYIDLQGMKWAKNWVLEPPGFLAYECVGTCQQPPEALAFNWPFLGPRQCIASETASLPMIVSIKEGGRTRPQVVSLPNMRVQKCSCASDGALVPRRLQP

[4] = target: Calmodulin-1 (Homo sapiens) (UniProt P0DP23); assay: CALM1 binders on microarrays, EGTA buffer, profiling panel, biochemical, small-molecule microarray, Cy5-labelled CALM1 (AID 1111); settings: Cy5-CALM1 binding fluorescence, higher = more signal;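 note: labelled calmodulin applied in Tris saline Tween buffer holding calcium plus EGTA and DTT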
[5] = target: Calmodulin-1 (Homo sapiens) (UniProt P0DP23); assay: calcium-bound CALM1 binders on microarrays, profiling panel, artefact control for SMM control-protein annotation, biochemical, small-molecule microarray, Cy5-labelled CALM1, plus calcium (AID 1112); settings: Cy5-CALM1 binding fluorescence, higher = more signal;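 note: score merges spot fluorescence with signal to noise from triplicate slides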
[6] = small-molecule microarray binders of probe aWnt5a, primary screen, biochemical, biotinylated probe, 635/667 nm fluorescence (AID 1113); settings: higher = more signal;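 note: score merges 667 nm fluorescence intensity with signal-to-noise per printed feature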
[7] = small-molecule microarray binders of probe aShh, primary screen, biochemical, biotinylated probe, 635/667 nm fluorescence (AID 1114); settings: higher = more signal;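 note: probe is biotin-labelled aShh protein from a stem cell growth factor screen; measures binding of labelled protein to compounds printed on the slide; score merges feature fluorescence at 667 nm with signal-to-noise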
[8] = small-molecule microarray binders of probe aNog, primary screen, biochemical, biotinylated probe, 635/667 nm fluorescence (AID 1115); settings: higher = more signal;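 note: probe is biotinylated aNog protein used at 0.15 µg/mL for 1 h at 4 C; z-score combines 667 nm fluorescence of each spot with its signal to noise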
[9] = target: Torsin-1A-interacting protein 1 (Homo sapiens) (UniProt Q5JTV8); assay: LAP1 binders from COS7 cell lysate, primary screen, small-molecule microarray, 635/667 nm fluorescence (AID 1116); settings: COS7-hLAP1 lysate binding, 635 nm fluorescence, higher = more signal
Chain of Torsin-1A-interacting protein 1 (Homo sapiens) (Q5JTV8 whole entry, looked up): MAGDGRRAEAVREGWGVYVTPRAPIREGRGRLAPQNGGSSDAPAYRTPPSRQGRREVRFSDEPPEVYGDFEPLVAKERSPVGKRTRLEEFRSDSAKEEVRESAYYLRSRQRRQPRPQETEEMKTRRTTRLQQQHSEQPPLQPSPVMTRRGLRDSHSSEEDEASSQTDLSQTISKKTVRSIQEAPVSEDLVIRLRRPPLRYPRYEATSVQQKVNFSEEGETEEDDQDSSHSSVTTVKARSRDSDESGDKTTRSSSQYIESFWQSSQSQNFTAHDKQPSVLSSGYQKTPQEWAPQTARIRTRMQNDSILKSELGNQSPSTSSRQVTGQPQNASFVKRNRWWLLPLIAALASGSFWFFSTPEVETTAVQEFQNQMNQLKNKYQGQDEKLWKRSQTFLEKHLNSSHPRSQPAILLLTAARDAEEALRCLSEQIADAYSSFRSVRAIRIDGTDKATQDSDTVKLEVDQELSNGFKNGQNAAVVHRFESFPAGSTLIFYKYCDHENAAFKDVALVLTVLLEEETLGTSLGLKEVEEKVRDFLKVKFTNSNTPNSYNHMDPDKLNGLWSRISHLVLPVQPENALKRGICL

[10] = target: Alpha-bungarotoxin (Bungarus multicinctus) (UniProt P60615); assay: alpha-bungarotoxin binders on microarray, profiling panel, artefact control for SMM control protein annotation, biochemical, small-molecule microarray, Alexa647 label, 635/667 nm fluorescence (AID 1117); settings: alpha-BTX-A647 binding fluorescence, higher = more signal
Chain of Alpha-bungarotoxin (Bungarus multicinctus) (P60615 whole entry, looked up): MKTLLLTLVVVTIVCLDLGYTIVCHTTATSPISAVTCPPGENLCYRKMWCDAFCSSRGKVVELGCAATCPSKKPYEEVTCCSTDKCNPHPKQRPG

[11] = target: Albumin (Bos taurus) (UniProt P02769); assay: bovine serum albumin binders on microarray, profiling panel, artefact control for SMM control protein annotation, biochemical, small-molecule microarray, Alexa647 label, 635/667 nm fluorescence (AID 1118); settings: BSA-A647 binding, fluorescence 635 nm, higher = more signal;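 note: score merges 667 nm emission intensity and signal-to-noise per printed compound spot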
Chain of Albumin (Bos taurus) (P02769 whole entry, looked up): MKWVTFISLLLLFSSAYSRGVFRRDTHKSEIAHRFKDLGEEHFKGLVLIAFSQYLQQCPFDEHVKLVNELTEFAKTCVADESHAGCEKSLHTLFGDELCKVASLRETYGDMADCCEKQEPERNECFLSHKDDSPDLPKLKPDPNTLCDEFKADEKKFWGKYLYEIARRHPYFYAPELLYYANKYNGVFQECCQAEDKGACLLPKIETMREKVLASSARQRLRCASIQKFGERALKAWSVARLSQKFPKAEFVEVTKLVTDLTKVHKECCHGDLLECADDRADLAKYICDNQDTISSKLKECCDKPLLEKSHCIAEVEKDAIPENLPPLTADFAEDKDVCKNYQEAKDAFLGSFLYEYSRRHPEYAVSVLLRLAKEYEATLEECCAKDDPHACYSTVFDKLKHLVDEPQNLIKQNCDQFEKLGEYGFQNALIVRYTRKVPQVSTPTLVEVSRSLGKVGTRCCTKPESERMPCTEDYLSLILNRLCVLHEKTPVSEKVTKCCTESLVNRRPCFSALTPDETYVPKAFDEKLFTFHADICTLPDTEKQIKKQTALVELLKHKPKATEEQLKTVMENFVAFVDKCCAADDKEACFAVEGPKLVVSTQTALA

[12] = small-molecule microarray binders of probe aXIP, primary screen, biochemical, NeuroSMM set, 635/667 nm fluorescence (AID 1119); settings: higher = more signal, called active from +8 up or from −8 down;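 note: probe is the protein aXip251-270 applied at 1 µg/mL to compound-printed slides; binding of probe to printed compounds measured as 667 nm fluorescence plus signal to noise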
[13] = small-molecule binders of probe aNOTCH3, primary screen, biochemical, small-molecule microarray, 635/667 nm fluorescence (AID 1120); settings: higher = more signal;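 note: probe is a biotin-tagged antibody raised against NOTCH3 rather than NOTCH3 protein; score merges spot fluorescence near 667 nm with spot signal to noise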
[14] = small-molecule binders of probe aNOTCH2, primary screen, biochemical, small-molecule microarray, 635/667 nm fluorescence (AID 1121); settings: higher = more signal;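 note: score merges feature fluorescence read at 667 nm with its signal to noise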
[15] = target: Carbonic anhydrase 2 (Homo sapiens) (UniProt P00918); assay: CAII small-molecule binders, profiling panel, biochemical, small-molecule microarray, Alexa647-labelled CAII (AID 1122); settings: CAII-A647 binding fluorescence, higher = more signal
[16] = COS7 lysate on small-molecule microarray, probe aHis, 635 nm (AID 1123); settings: COS7 cell lysate, fluorescence, higher = more signal;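 note: z-score combines 667nm fluorescence intensity with signal-to-noise per printed compound spot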
[17] = compound binding in COS7 lysate, probe aLAP1, primary screen, cell lysate, small-molecule microarray (AID 1124); settings: probe aLAP1, fluorescence, higher = more signal;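 note: lysate comes from COS7 cells expressing LAP1 and is applied at 0.3 µg/mL; score merges spot fluorescence near 667 nm with signal-to-noise over triplicate slides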
[18] = test system: Sam68 (KHDRBS1); assay: Sam68 small-molecule binders, primary screen, biochemical, small-molecule microarray, 635 nm fluorescence (AID 1125); settings: small-molecule microarray binding, higher = more signal;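 note: score merges 667 nm channel intensity with signal to noise over triplicate slides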
[19] = test system: Chordin-like protein 2 (CHRDL2); assay: CHRDL2 small-molecule binders, primary screen, biochemical, small-molecule microarray, 635 nm fluorescence (AID 1126); settings: small-molecule microarray binding, fluorescence 635 nm; higher = more signal;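 note: printed compound slides probed with Chrdl2 protein at 4 µg/mL for 1 h at 4 C; score merges 667 nm emission intensity with signal to noise over three replicate slides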
[20] = target: Concanavalin-A (Canavalia ensiformis) (UniProt P02866); assay: ConA small-molecule binders, primary screen, artefact control for SMM control protein annotation, biochemical, small-molecule microarray, Alexa647 label, 635 nm (AID 1127); settings: ConA-A647 binding fluorescence, higher = more signal;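 note: z combines 667 nm emission intensity with signal-to-noise across three replicate slides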
Chain of Concanavalin-A (Canavalia ensiformis) (P02866 whole entry, looked up): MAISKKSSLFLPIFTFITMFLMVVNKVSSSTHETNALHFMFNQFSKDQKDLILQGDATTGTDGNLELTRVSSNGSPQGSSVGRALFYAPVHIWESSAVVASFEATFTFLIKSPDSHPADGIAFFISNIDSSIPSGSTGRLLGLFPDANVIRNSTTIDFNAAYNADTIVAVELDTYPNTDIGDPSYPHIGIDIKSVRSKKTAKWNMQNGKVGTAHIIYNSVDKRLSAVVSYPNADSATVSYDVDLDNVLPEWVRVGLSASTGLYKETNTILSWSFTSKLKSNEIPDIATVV

Structure (SMILES) | composite z-score [1] | z-score [2] | composite z-score [3] | composite z-score [4] | composite z-score [5] | composite z-score [6] | composite z-score [7] | composite z-score [8] | composite z-score [9] | composite z-score [10] | composite z-score [11] | composite Z-score [12] | composite z-score [13] | composite z-score [14] | composite z-score [15] | composite z-score [16] | composite z-score [17] | composite z-score [18] | composite z-score [19] | composite z-score [20]
CC(=O)NCCCC[C@@H]1NC(=O)[C@H]2C[C@@H](C(=O)NCCCCCCNC(=O)CS)[C@@H](c3cccc(OCCO)c3)N2C1=O | 1.05 | -0.199 | -0.0449 | 0.83 | 0.395 | 0.127 | 0.0444 | -0.0926 | 2.1 | 0.298 | -0.637 | 0.381 (inactive) | -0.0647 | -0.108 | 0.592 | 1.84 | 0.537 | 1.28 | 0.487 | 0.447
C=C(CCCC)/C(=C/C[C@H](OC(=O)c1ccncc1)c1ccc(OCCO)cc1)c1cnc2ccccc2c1 | -0.38 | -2.25 | 0.437 | 0.679 | -0.159 | -0.129 | -0.0146 | -0.125 | 0.49 | 2.52 | 0.667 | -0.0072 (inactive) | 0.0533 | -0.0891 | 0.755 | 1.74 | 0.111 | 1.31 | 1.11 | 1.13
N#Cc1ccc(NN2C(C(O)C3CC=CCC3)C=CC3C(=O)N(c4ccccc4)C(=O)C32)cc1 (stereo not given) | 1.48 | -0.137 | 0.0779 | 0.0301 | -0.753 | -0.13 | 0.0639 | 0.313 | 0.102 | 1.17 | 1.03 | -0.098 (inactive) | 0.106 | -0.0037 | 0.486 | 3.13 | 0.452 | 1.32 | 0.0572 | 1.14
COc1ccc(C(=O)Nc2cccc(CN3C(=O)[C@@]4(O[C@@H](CC(=O)N5CCC[C@H]5CO)[C@H]([Si](C)(C)c5ccc(OC)cc5)[C@H]4C)c4ccccc43)c2)cc1 | 0.843 | -3.13 | 0.801 | 1.26 | 0.78 | -0.0643 | -0.142 | -0.138 | 1.72 | 2.08 | 0.343 | -0.0697 (inactive) | 0.0305 | -0.11 | 0.531 | 1.75 | -0.19 | 1.34 | 0.862 | 1.17
CCCCC(O)C1C=CC2C(=O)N(c3ccccc3)C(=O)C2N1Nc1ccc([N+](=O)[O-])cc1 (stereo not given) | 1.39 | -0.744 | 0.0256 | 0.521 | -0.118 | 0.0324 | 0.036 | -0.343 | 0.853 | 0.553 | 0.894 | 0.312 (inactive) | 0.27 | -0.148 | 0.583 | 2.61 | 0.738 | 1.3 | -0.0818 | 1.02
COCCOC(=O)N1C(=O)[C@@]2(c3ccccc31)[C@H](C(=O)N1CCN(c3ncccn3)CC1)[C@H]1C(=O)O[C@H](c3ccccc3)[C@H](c3ccccc3)N1[C@@H]2c1ccccc1OCCO | 1.35 | -1.79 | 0.687 | 0.902 | 0.369 | -0.0462 | 0.704 | 0.26 | 0.405 | 0.749 | -0.448 | 0.196 (inactive) | 0.102 | -0.118 | 0.506 | 1.19 | 1.37 | 1.28 | 0.761 | 1.05
CCOC(=O)C1=CC[C@@H](c2ccccc2)N(S(=O)(=O)c2ccc(C)cc2)[C@H]1c1ccccc1I | 0.77 | -0.839 | 0.316 | 1.82 | 0.944 | -0.0195 | -0.0769 | -0.327 | 0.911 | 1.19 | 0.856 | 0.008 (inactive) | 1.02 | -0.0226 | 0.649 | 0.842 | 0.748 | 0.875 | -0.131 | 1.01
C=CCC(OC(C)=O)[C@@H]1[C@@H](N(Cc2cccc3ccccc23)C(=O)c2ccc(-c3ccccc3)cc2)c2cc(OCCCO)ccc2N1C(=O)Cc1ccc2ccccc2c1 (stereo not given in full) | -0.515 | -0.105 | -0.181 | 0.858 | 0.912 | 0.0399 | 0.0278 | -0.0773 | 0.438 | 0.106 | 0.364 | -0.902 (inactive) | 0.0276 | -0.0809 | 0.268 | 0.376 | 0.0109 | -0.518 | 0.0624 | -0.214
COCCOC(=O)N1C(=O)[C@@]2(c3cc(C#CCC(C(=O)OC)C(=O)OC)ccc31)[C@H](C(=O)Nc1nc3ccccc3s1)[C@H]1C(=O)O[C@H](c3ccccc3)[C@H](c3ccccc3)N1[C@@H]2c1ccc(OCCO)cc1 | 0.783 | -2.03 | 1.21 | 1.34 | -0.21 | 0.0377 | 0.0043 | -0.0242 | 1.38 | 0.752 | -0.978 | 1.21 (inactive) | 0.414 | 0.0328 | 0.487 | 1.24 | 0.705 | 1.29 | 1.32 | 1.18
CCCCCCc1nc(-c2ccc(-c3ccc(Cl)c(Cl)c3)o2)cc2c1[Si](C(C)C)(C(C)C)OC2 | -0.474 | -0.967 | -0.924 | -0.444 | 0.742 | -0.174 | -0.372 | -0.278 | -0.875 | -0.782 | 0.521 | -0.935 (inactive) | -0.261 | -0.156 | -0.216 | 0.445 | -0.389 | -0.248 | -0.834 | -0.48
COCCOC(=O)N1C(=O)[C@@]2(c3cc(C#CCC(C(=O)OC)C(=O)OC)ccc31)[C@H](C(=O)Nc1nc3ccccc3s1)[C@H]1C(=O)O[C@H](c3ccccc3)[C@H](c3ccccc3)N1[C@@H]2c1ccc(O)cc1 | 1.42 | -0.146 | 1.31 | 0.975 | -0.0869 | -0.0044 | -0.043 | 0.459 | 0.706 | 1.63 | 0.268 | 0.247 (inactive) | 0.512 | -0.0282 | 0.279 | 1.13 | 0.705 | 1.3 | 1.07 | 1.04
COC(=O)c1cccc([C@H]2OC(=CC(=O)OC(C)C)C[C@@H](c3cccc(C(=O)OC)c3)O2)c1 | 1.43 | -2.51 | 0.599 | 1.36 | 0.144 | 0.4 | 0.156 | -0.109 | 3.27 | 0.866 | 0.937 | 0.587 (inactive) | 0.455 | -0.118 | 0.745 | 1.78 | 0.93 | 1.29 | -0.338 | 1.2
Cc1ccc(N2C(=O)c3ccccc3[C@](C)(C(=O)NCCCN(C)C)[C@@H]2c2ccc(CO)cc2)nc1 | 0.571 | -0.199 | -1.05 | -0.213 | -0.338 | -0.148 | -0.138 | -0.348 | -0.312 | 0.149 | 0.656 | -0.392 (inactive) | -0.0984 | -0.13 | 0.281 | 0.93 | -0.728 | 0.276 | -1.19 | 0.0368
CC[C@@H]1C=C(C(=O)O)[C@H](c2ccc(OC)cc2)N1S(=O)(=O)c1ccc(C)cc1 | -0.875 | -0.619 | -0.495 | 0.15 | 0.0583 | -0.154 | -0.221 | -0.209 | 0.076 | 0.0708 | 0.493 | 0.112 (inactive) | -0.061 | -0.173 | 0.852 | 2.55 | -0.388 | -0.815 | -0.377 | -0.0828
COC(=O)C[C@H]1O[C@@]2(C[C@@H]1[Si](C)(C)C)C(=O)N(C)c1ccccc12 | 1.06 | -0.83 | 0.392 | -0.197 | -0.273 | -0.0643 | -0.362 | 0.273 | -0.116 | 0.586 | 0.18 | -0.701 (inactive) | 0.0306 | -0.111 | 0.288 | 0.689 | 0.186 | 0.86 | 0.268 | 0.332
C=CCC(OC(C)=O)[C@@H]1[C@@H](N(Cc2ccc(-c3cccc(C(F)(F)F)c3)o2)C(=O)Cc2ccc(F)cc2)c2cc(OCCCO)ccc2N1C(=O)Cc1ccc2ccccc2c1 (stereo not given in full) | -0.97 | 0.022 | -0.511 | -0.599 | 0.218 | -0.0684 | 0.0684 | -0.352 | -0.016 | -0.772 | -0.0508 | -0.186 (inactive) | -0.182 | -0.104 | -0.25 | 0.121 | -0.169 | -2.04 | 0.0229 | -0.492
COc1ccc([Si](C)(C)[C@H]2[C@H](CCO)O[C@@]3(C(=O)N(Cc4ccc(NC(=O)[C@H](C)O)cc4)c4ccccc43)[C@@H]2C)cc1 | 1.42 | -5.22 | 0.378 | 1.19 | 0.0314 | -0.105 | 0.318 | 0.686 | 0.989 | 1.24 | 0.494 | 0.515 (inactive) | 0.0643 | -0.164 | 0.488 | 1.9 | 0.0861 | 1.32 | 0.101 | 0.897
